Inconclusive results are not listed. Activity calls are given as the source filed them. Unless noted, the call rests on the fitted dose curve; in most records, active means well fitted curve in the direction sought with a large enough effect; inconclusive means small, poorly fitted or top-dose-only effect, or another doubt; inactive means no such curve, though single readings can be large; an effect the other way counts as inactive or inconclusive.
Tests used:
[1] = qHTS for inhibitors of adenylyl cyclases using a fission yeast platform: a pilot screen against the NCATS LOPAC library (AID 1347410)
Outline: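 S. pombe CHP2027 (AC9-GNAS-PDE4D2) carrying PKA-repressed fbp1-GFP, incubated 18 h at 30C in EMM with LOPAC compounds at up to 57 uM. GFP gain-of-signal read by laser scanning cytometry; DMSO negative control.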

[2] = target: Single-stranded DNA cytosine deaminase (Homo sapiens) (UniProt Q9GZX7); assay: Validation qHTS assay for inhibitors of Activation Induced Cytidine Deaminase (AID): AID signal (AID 1347429)
Sequence of Single-stranded DNA cytosine deaminase (Homo sapiens) (Q9GZX7 whole entry, looked up): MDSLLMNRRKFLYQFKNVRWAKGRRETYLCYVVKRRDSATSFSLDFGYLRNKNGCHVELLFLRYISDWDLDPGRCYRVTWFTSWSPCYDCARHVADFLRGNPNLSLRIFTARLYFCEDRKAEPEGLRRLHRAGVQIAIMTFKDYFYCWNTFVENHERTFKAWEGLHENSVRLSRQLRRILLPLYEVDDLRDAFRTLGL
Outline: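 AID and UDG were combined and compounds added at final up to 114 uM, then DJC20/DJC23 FRET substrate was added for 4 hr at room temperature. NaOH was then added for 30 min before fluorescence was read at 540/590 nm.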

[3] = target: Calcium and integrin-binding protein 1 (Homo sapiens) (UniProt Q99828); assay: Validation qHTS for Identification of Calcium Integrin Binding protein 1 (CIB1) Competitor (AID 1508618)
Sequence of Calcium and integrin-binding protein 1 (Homo sapiens) (Q99828 whole entry, looked up): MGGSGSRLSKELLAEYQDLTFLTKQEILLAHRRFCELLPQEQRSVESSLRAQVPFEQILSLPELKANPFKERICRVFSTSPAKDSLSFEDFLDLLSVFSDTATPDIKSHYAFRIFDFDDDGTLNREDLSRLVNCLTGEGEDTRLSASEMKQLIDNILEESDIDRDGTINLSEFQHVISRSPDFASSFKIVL
Outline: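 In this qHTS validation, the LOPAC set (up to 114 uM) was tested for blocking CIB1 binding to a fluorescein-tagged alphaIIb peptide, with FP detection at 480/540 nm.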

[4] = Primary qHTS for small molecule stabilizers of the endoplasmic reticulum resident proteome: Secreted ER Calcium Modulated Protein (SERCaMP) assay (AID 1508630)
Outline: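 GLuc-SERCaMP-expressing SH-SY5Y cells, pretreated 16 h with compound, are challenged with thapsigargin to empty ER calcium stores; after 4 h, coelenterazine is added directly to the medium and luminescence is imaged.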

[5] = target: Cytochrome P450 2C9 (Homo sapiens) (UniProt P11712); assay: Cytochrome P450 family 2 subfamily C member 9 (CYP2C9) small molecule antagonists: luciferase biochemical (cell-free) qHTS assay (AID 1645842; active means well fitted curve in the direction sought with a large enough effect in the repeat runs; an effect the other way counts as inactive or inconclusive; further: nearly all actives have a fitted effect of over 55% in size; further: potency means the concentration at half of the fitted maximal effect)
Sequence of Cytochrome P450 2C9 (Homo sapiens) (P11712 whole entry, looked up): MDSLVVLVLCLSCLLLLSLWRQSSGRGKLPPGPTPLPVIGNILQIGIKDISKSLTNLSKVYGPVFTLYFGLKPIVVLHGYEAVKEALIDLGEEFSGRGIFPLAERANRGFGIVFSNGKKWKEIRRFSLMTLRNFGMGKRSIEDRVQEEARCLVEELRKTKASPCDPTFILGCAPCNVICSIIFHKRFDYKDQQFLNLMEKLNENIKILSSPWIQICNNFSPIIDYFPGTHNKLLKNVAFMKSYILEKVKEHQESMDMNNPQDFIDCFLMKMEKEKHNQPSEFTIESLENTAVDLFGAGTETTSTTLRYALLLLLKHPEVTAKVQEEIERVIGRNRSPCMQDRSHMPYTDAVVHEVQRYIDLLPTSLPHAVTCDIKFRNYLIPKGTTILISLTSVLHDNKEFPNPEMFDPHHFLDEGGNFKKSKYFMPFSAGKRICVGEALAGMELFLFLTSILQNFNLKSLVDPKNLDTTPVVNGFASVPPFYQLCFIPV
Outline: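 Luminescence, after 20 min with luciferin detection reagent, reflected CYP2C9 turnover during a 1 h NADPH-driven reaction at 37C. Enzyme-substrate mix contained 0.4% bovine serum albumin and was preincubated with compound 10 min at room temperature.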

Papain (Carica papaya) = Papain (Carica papaya) (UniProt P00784); assay: Primary qHTS assay for inhibitors of the protease papain (AID 1645873);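 further: papain turnover of Z-FR-AMC read as the AMC fluorescence gain over 10 min; series mostly up to about 50 µM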
Sequence of Papain (Carica papaya) (P00784 whole entry, looked up): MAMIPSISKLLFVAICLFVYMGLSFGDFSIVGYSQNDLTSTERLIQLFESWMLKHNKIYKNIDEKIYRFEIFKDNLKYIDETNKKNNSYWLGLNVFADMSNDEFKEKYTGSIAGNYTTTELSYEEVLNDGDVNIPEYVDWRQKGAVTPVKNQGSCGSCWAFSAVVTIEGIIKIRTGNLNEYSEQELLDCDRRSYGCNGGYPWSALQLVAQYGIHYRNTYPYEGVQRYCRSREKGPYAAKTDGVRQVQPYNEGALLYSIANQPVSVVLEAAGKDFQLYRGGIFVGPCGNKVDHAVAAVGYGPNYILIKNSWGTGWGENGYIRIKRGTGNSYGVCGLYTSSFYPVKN

[6] = target: Protein phosphatase 1D (Homo sapiens) (UniProt O15297); assay: RapidFire Mass Spectrometry qHTS Assay for Modulators of WT P53-Induced Phosphatase 1 (WIP1) (AID 1347424);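 further: amount of dephosphorylated VEPPL-S-QETFS peptide product formed by WIP1; series mostly up to about 63 µM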
Sequence of Protein phosphatase 1D (Homo sapiens) (O15297 whole entry, looked up): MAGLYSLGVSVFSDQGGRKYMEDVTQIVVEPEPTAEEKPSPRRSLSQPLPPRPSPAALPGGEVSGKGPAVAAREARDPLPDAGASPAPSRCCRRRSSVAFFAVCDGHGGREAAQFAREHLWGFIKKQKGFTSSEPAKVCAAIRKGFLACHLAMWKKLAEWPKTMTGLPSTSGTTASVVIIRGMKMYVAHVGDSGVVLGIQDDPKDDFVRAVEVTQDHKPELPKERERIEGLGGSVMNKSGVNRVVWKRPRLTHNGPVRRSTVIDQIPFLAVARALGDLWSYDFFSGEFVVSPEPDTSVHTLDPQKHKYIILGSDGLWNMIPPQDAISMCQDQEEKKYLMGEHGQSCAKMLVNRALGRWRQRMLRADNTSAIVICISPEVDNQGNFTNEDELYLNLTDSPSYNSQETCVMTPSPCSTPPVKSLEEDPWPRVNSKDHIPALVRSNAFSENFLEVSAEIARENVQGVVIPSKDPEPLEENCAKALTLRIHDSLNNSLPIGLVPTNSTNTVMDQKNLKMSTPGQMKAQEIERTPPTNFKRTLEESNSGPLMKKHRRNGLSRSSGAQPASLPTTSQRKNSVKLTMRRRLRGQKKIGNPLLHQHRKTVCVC
Outline: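 WIP1 (10 nM final) was preincubated 1 h at room temperature with compounds in Tris-HCl pH 7.5, 30 mM MgCl2, TCEP, EGTA, BSA; 2 uM VEPPL-pS-QETFS phosphopeptide was added for 5 min, quenched with formic acid, and dephosphorylated product quantified by RapidFire MS.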

[7] = target: Protein phosphatase 1D (Homo sapiens) (UniProt O15297); assay: Rhodamine-PBP qHTS Assay for Modulators of WT P53-Induced Phosphatase 1 (WIP1) (AID 1347425)
Outline: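 Steps: enzyme with Rh-PBP sensor and compounds, room-temperature incubation of 1 hr, baseline read, addition of VEPPL-pS-QETFS (10 uM final), kinetic fluorescence reads at 525/598 nm. Activity equals final minus baseline signal.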

[8] = Primary qHTS for inhibitors of La Crosse Virus (LACV) - induced cell death in SH-SY5Y cells (AID 1508616);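 further: top concentration of the series differs between compounds; higher means more rescue of cells from virus-induced death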
Outline: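 Luminescent ATP readout (ATPLite 1step, 5 min room temperature) measured rescue from LACV-induced death after 6 days of infection at 0.01 MOI; normalized to infected DMSO wells and uninfected DMSO wells.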

[9] = target: Calcium and integrin-binding protein 1 (Homo sapiens) (UniProt Q99828); assay: Primary qHTS for Identification of Calcium Integrin Binding Protein 1 (CIB1) Competitor (AID 1508620);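 further: GST tagged CIB1 binding a fluorescein labelled alphaIIb integrin peptide tracer; top concentration of the series differs between compounds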
Outline: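 Fluorescence polarization competition: CIB1-GST (1 uM final) preincubated with compound 15 min at room temperature, then FITC-labeled alphaIIb peptide (100 nM final) added for another 15 min. Polarization read at Ex 480/Em 540.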

[10] = Confirmatory qHTS for small molecule stabilizers of the endoplasmic reticulum resident proteome: Secreted ER Calcium Modulated Protein (SERCaMP) assay (AID 1508628);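 further: SH-SY5Y cells given compound 16 h then thapsigargin 100 nM for 4 h; series mostly up to about 76 µM; nearly all actives have a fitted effect of over 40% in size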
Outline: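 We seeded SH-SY5Y-GLuc-SERCaMP cells, added compounds (three concentrations in the primary run, eleven up to 76.6 uM in confirmation), incubated 16 h, depleted ER calcium with thapsigargin, and read luciferase 4 h later.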

[11] = A High-Content qHTS Against Drug Library for the Identification of Small Molecules that Inhibit DYT1 Early Onset Primary Dystonia-Associated Cell Pathology (AID 1645839; calls by dose curve; further: potency means the concentration at half of the fitted maximal effect)
Outline: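 Readout: %pathology, the punctate EGFP-TorsinA distribution from imaging, as the primary channel and cell count as the toxicity counterscreen. HEK293 Flp-In cells expressing delE TorsinA were induced with tetracycline and treated with compound for 48 h.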

[12] = target: Calcium and integrin-binding protein 1 (Homo sapiens) (UniProt Q99828); assay: Confirmatory qHTS for Identification of Calcium Integrin Binding Protein 1 (CIB1) Competitor (AID 1508617); further: potency means the concentration at half of the fitted maximal effect; nearly all actives have a fitted effect of over 65% in size
Outline: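 Binding competition between test compounds and fluorescent alphaIIb peptide for 1 uM CIB1-GST is monitored by FP at 480/540 nm. Final compound range is up to 114 uM; unlabeled peptide serves as reference competitor.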

[13] = target: N-terminal Xaa-Pro-Lys N-methyltransferase 1 (Homo sapiens) (UniProt Q9BV86); assay: Confirmatory qHTS for Inhibitors of N-terminal methyltransferase 1 (NTMT1): MTaseGlo Assay (AID 1645874); further: potency means the concentration at half of the fitted maximal effect; nearly all actives have a fitted effect of over 65% in size
Sequence of N-terminal Xaa-Pro-Lys N-methyltransferase 1 (Homo sapiens) (Q9BV86 whole entry, looked up): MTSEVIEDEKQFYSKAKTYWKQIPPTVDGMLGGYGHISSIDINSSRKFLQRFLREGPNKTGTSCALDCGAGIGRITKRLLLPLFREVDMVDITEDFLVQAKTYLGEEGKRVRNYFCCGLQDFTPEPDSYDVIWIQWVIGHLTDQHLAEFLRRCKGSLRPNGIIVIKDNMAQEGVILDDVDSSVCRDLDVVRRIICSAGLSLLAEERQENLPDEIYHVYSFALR
Outline: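 Compounds are incubated with 125 nM NTMT1 and 100 uM SAM for 15 min before the SPKRIA peptide (1 uM) starts a 30 min room-temperature methylation. SAH is measured by coupled luciferase luminescence and curves fitted to a Hill equation.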

[14] = target: Cytochrome P450 2D6 (Homo sapiens) (UniProt P10635); assay: Cytochrome P450 family 2 subfamily D member 6 (CYP2D6) small molecule antagonists: luciferase biochemical (cell-free) qHTS assay (AID 1645840; active means well fitted curve in the direction sought with a large enough effect in the repeat runs; an effect the other way counts as inactive or inconclusive; further: nearly all actives have a fitted effect of over 55% in size; further: potency means the concentration at half of the fitted maximal effect)
Sequence of Cytochrome P450 2D6 (Homo sapiens) (P10635 whole entry, looked up): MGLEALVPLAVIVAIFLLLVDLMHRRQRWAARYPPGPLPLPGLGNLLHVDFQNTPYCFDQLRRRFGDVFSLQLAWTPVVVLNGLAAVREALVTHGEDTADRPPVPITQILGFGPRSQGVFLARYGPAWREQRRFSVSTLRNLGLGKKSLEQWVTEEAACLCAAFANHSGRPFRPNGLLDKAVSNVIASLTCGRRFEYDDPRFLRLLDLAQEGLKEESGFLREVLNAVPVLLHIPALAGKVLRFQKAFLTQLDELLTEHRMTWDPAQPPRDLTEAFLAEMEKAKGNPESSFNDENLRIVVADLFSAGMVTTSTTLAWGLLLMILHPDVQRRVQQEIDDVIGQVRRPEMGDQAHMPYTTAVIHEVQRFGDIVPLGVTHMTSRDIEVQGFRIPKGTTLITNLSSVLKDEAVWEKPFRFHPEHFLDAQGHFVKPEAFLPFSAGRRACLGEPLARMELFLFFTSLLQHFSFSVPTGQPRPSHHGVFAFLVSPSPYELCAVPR
Outline: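 P450-Glo luminescent screen: recombinant CYP2D6 enzyme–proluciferin substrate mix preincubated with compound 10 min at room temperature, then NADPH regeneration added for 1 h at room temperature. Detection reagent added for 20 min; luciferin light read as relative luminescence units.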

[15] = target: Cytochrome P450 3A4 (Homo sapiens) (UniProt P08684); assay: Cytochrome P450 family 3 subfamily A member 4 (CYP3A4) small molecule antagonists: luciferase qHTS assay (AID 1645841; active means well fitted curve in the direction sought with a large enough effect in the repeat runs; an effect the other way counts as inactive or inconclusive; further: nearly all actives have a fitted effect of over 45% in size)
Sequence of Cytochrome P450 3A4 (Homo sapiens) (P08684 whole entry, looked up): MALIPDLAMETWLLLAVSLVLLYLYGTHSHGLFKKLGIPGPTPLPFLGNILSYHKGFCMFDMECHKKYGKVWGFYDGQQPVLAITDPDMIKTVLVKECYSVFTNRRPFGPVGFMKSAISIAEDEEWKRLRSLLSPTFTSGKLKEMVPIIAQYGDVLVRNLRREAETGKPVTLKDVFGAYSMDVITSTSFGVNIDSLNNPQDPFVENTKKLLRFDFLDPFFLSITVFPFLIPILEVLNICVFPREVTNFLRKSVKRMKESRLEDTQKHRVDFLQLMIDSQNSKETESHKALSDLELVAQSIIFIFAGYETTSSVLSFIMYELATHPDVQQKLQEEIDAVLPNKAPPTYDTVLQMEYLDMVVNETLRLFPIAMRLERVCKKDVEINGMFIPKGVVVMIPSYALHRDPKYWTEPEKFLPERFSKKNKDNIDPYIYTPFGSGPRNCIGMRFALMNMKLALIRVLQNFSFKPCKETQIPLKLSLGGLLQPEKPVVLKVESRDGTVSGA
Outline: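 P450-Glo CYP3A4 enzyme with proluciferin substrate was preincubated with DMSO-dissolved compounds for 10 min at room temperature. NADPH regeneration solution started a 1 h reaction. Detection reagent stopped it, and luminescence was read after 20 min.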

Measured: Potency

CCC(NC(C)C)C(O)c1ccc(O)c(O)c1 (configuration not stated)
inactive: [1] | [2] | [3] | [4] | Papain (Carica papaya)
active: [5] 15.1 µM

CC(=O)Oc1ccc(C(=C2CCCCC2)c2ccc(OC(C)=O)cc2)cc1
active: [5] 9.77 µM
inactive: [6] | [7] | [8] | [9] | [10]

O=C1CCC(c2ccc(-n3ccnc3)cc2)=NN1
inactive: [1] | [2] | [8] | [3] | [4] | Papain (Carica papaya)

O=C(O)c1cc2cc(Cc3cccnc3)ccc2o1
inactive: [1] | [2] | [8] | [3] | [4] | Papain (Carica papaya)

CCCCC(=O)O[C@]1(C(=O)CO)CC[C@H]2[C@@H]3CCC4=CC(=O)CC[C@]4(C)[C@H]3[C@@H](O)C[C@@]21C
inactive: [6] | [7] | [8] | [9] | [4] | [11]

Cc1ccc(C(=O)C(C)CN2CCCCC2)cc1 (configuration not stated)
inactive: [6] | [7] | [8] | [9] | [4] | [11] | [5]

CCCCC(CC)CN=C(N)NC(N)=NCCCCCCN=C(N)NC(N)=NCC(CC)CCCC (configuration not stated)
inactive: [6] | [7] | [4]
active: [12] 28.2 µM | [11] 11.2 µM | [5] 12.3 µM | [13] 18.3 µM

COC1=CC(=O)C[C@@H](C)[C@]12Oc1c(Cl)c(OC)cc(OC)c1C2=O
inactive: [6] | [7] | [8] | [9] | [4] | [11] | [5]

CCCCCCCCCCCCCCCC[N+](C)(C)CC
inactive: [6] | [7] | [8] | [4]
active: [14] 0.174 µM

c1ccc(CNCCNCc2ccccc2)cc1
inactive: [6] | [7] | [8] | [9] | [4] | [11] | [5]

C[n+]1c2cc(N)ccc2cc2ccc(N)cc21 (tested in a mixture with another compound)
active: [14] 11 µM
inactive: [6] | [7] | [8] | [4] | [5]

CN(C)CC/C=C1\c2ccccc2Sc2ccc(Cl)cc21
inactive: [6] | [7] | [8] | [5]
active: [14] 1.23 µM

CCCCCCCCCCCCCCNCCO
inactive: [6] | [7] | [8] | [9] | [5]

Cc1ccc(O)c2ncccc12
inactive: [6] | [7] | [8] | [14] | [5]

Cc1cccc(C)c1NC(=O)CN1CCN(CCCC(c2ccc(F)cc2)c2ccc(F)cc2)CC1
inactive: [6] | [7] | [8] | [9] | [4] | [11]
active: [14] 2.75 µM | [5] 19.5 µM

O=C(CCN1CCC(c2ccccc2)C1)c1ccc2c(c1)OCCO2 (configuration not stated)
inactive: [6] | [7] | [8] | [9] | [4] | [15] | [5]

CN(C(=O)CN(CCO)CC(=O)N(C)C(C)(C)Cc1ccccc1)C(C)(C)Cc1ccccc1
active: [14] 1.38 µM | [5] 15.5 µM
inactive: [6] | [7] | [8]

CN=C(NC#N)Nc1ccc(C2=NNC(=O)CC2C)cc1 (configuration not stated)
inactive: [6] | [7] | [8] | [9] | [4] | [11] | [14] | [5]

COc1ccc(/C=C/C(=O)c2ccc(OC)cc2OC)cc1
inactive: [6] | [7] | [8] | [9] | [4]
active: [5] 4.36 µM

O=C(O)CCCCC(=O)O
inactive: [6] | [7] | [8] | [11] | [5]

COc1ccc(CCN2CCC(Nc3nc4ccccc4n3Cc3ccc(F)cc3)CC2)cc1
inactive: [6] | [7] | [8] | [9] | [4] | [5]
active: [14] 6.17 µM

CCN(CC)CCOc1ccc(C(O)(Cc2ccc(Cl)cc2)c2ccc(C)cc2)cc1 (configuration not stated)
active: [14] 0.617 µM
inactive: [6] | [7] | [8] | [9] | [4]

C[C@]12CCC(=O)C=C1[C@@H]1C[C@@H]1[C@H]1[C@@H]3[C@@H]4C[C@@H]4[C@@]4(CCC(=O)O4)[C@@]3(C)CC[C@@H]12
inactive: [6] | [7] | [8] | [9] | [11] | [5]

C[C@H]1[C@H](NC(=O)/C(=N/OC(C)(C)C(=O)O)c2csc(N)n2)C(=O)N1S(=O)(=O)O (stereo in doubt)
inactive: [6] | [7] | [8] | [9] | [14] | [5]

C#C[C@]1(O)CC[C@H]2[C@@H]3CCC4=CC(=O)CC[C@@H]4[C@H]3CC[C@@]21C
inactive: [6] | [7] | [9] | [4]

From PubChem BioAssay (NCATS)
